From PubChem
A selection: hits, their analogues and other compounds. The true share with any hit is near 2.9%.
p53 reactivation: mutant p53 re-activation in reporter cells; H1299 p53-A138V BP100-luciferase reporter, luminescence, 24 h; Potency, µM (series often up to 92.2 µM), for the others: top-dose activity change, positive = activation, most hits filed as activators; hit rate 0.063% among 320,000; note: potency is the fitted concentration of half-maximal effect; % of control where 0% means no effect; nearly all actives have a fitted effect of over 45% in size
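H1299 (p53-null), stable ts p53-A138V + BP100-Luc; 1000 cells/well, Opti-MEM/10% FBS; cpd 4 pt, 1:5; 24 h, 37 deg C, 5% CO2; detection reagent 10 min RT; luminescence.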
GLP-1R agonist: agonists of human GLP-1 receptor. HEK293 GLP-1R CRE-luciferase, luminescence, 4-6 h; cells express a hypersensitive GLP-1R form. Potency, µM (highest dose often 45.6 µM), without a hit: at the highest dose activation, most hits filed as activators. P43220. AID 624172. hit rate 0.007% among 380,000; note: potency is the fitted concentration of half-maximal effect; % of control where 0% means no effect
Target sequence (P43220 whole entry, looked up): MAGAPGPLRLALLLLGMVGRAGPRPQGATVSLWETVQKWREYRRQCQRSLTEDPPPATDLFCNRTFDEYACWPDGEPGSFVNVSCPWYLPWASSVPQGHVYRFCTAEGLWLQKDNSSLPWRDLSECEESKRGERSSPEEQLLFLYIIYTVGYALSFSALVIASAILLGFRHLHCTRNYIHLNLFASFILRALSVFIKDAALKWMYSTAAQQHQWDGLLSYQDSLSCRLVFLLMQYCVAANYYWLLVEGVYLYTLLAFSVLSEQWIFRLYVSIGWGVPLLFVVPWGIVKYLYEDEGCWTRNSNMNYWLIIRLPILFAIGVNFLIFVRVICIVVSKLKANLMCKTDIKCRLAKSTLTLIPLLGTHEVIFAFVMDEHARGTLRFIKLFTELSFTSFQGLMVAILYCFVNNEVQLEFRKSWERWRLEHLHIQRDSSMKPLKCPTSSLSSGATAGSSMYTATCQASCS
GLP1R inv ag: acts as inverse agonist at human GLP-1 receptor | HEK293 GLP-1R CRE-luciferase, luminescence, 24 h; GLP-1R form is constitutively active | AID 624417 | hit rate 1.6% among 410,000 | Potency, µM (series often up to 38.3 µM), without a hit: top-dose activity change, negative = inhibition, usual class: inhibitors; note: potency is the fitted concentration of half-maximal effect; % is set by controls: 0 for no effect and ±100 for the full control effect; nearly all actives have a fitted effect of over 55% in size
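Using stably transfected HEK293 (constitutively active GLP-1R, cAMP-luciferase reporter), compounds were incubated 24 hr and luciferase measured by luminescence.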
HEK293 tox: cytotoxicity in counter-screen for GLP-1R inverse agonists; HEK293 cAMP-luciferase reporter cells, luminescence, 24 h; Potency, µM (doses to about 38.3 µM), for inactives: at the highest dose activity change, negative = inhibition, usual class: inhibitors; hit rate 0.13% among 410,000; AID 624418;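 note: loss of luciferase light is scored as toxicity; potency is the fitted concentration of half-maximal effect; % is set by controls: 0 for no effect and ±100 for the full control effect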
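Seeding density was 200 cells/uL; after overnight-length (12 h) culture, 23 nL compounds went on for 24 h at 37 °C. Readout used a luciferase detection reagent, luminescence taken after 12 min at room temperature.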
ClpP mod: qHTS Assay for Activators of ClpP. purified B. subtilis ClpP, FRET peptide cleavage, 20 min. hit rate 1.9% among 340,000. AID 651965, 2013. Potency, µM (series often up to 57.5 µM), for the others: at the top dose activity change, negative = active. ATP-dependent Clp protease proteolytic subunit (Bacillus subtilis (strain 168)), P80244; active = well fitted falling curve with a large enough effect; inconclusive = small, poorly fitted or top-dose-only effect; inactive = no such curve, though single readings can be large or run the other way; note: potency is the fitted concentration of half-maximal effect; the source files actives as falling curves though it sought activators and does not explain the sign; nearly all actives have a fitted effect of over 65% in size
Target sequence (P80244 whole entry, looked up): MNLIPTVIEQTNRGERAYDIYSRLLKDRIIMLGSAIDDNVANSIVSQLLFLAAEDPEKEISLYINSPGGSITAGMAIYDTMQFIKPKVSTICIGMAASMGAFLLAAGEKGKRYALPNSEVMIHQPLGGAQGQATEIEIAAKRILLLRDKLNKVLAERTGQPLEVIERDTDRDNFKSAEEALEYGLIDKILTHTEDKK
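ClpP 10 microg/mL final, pH 8 Tris/KCl buffer with BSA, glycerol, Tween-20; compound pinned in; FRET-FV substrate; RT 20 min; Ex320/Em430; ΔFRET vs ADEP 5.8 microM, DMSO, no enzyme.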
LDHA block: blocks human lactate dehydrogenase A | P00338 | purified LDHA, NADH/diaphorase-resazurin fluorescence; active compounds read low | activity change, % (values are at about 110 or 230 µM) | hit rate 0.15% among 480,000 | AID 1347041; in the data active = activity change below about -30%; inconclusive = mostly about -25% to -30%;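 note: plate controls were DMSO wells for no effect and wells without enzyme for full effect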
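LDH5 2 nM; NADH 0.06 mM, pyruvate 0.2 mM; 200 mM Tris pH 7.4, EDTA, Tween-20; 5 min RT. Detection: diaphorase 0.133 mg/mL + resazurin 37 µM, fluorescence ex540/em590 at 0 and 20 min; normalized to enzyme-free and DMSO wells.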
Numbers without * were called inactive; i = inactive; ? = inconclusive; . = not tested or not shown; ! = not confirmed by another sample. Unless noted, calls come from the whole dose curve; as a rule, active = well fitted curve in the direction sought with a large enough effect; inconclusive = small, poorly fitted or top-dose-only effect, or another doubt; inactive = no such curve, though single readings can be large; an effect the other way counts as inactive or inconclusive.

SMILES | p53 reactivation | GLP-1R agonist | GLP1R inv ag | HEK293 tox | ClpP mod | LDHA block
Cc1ccc(-n2nc3c(=O)n(C(C)C(=O)NCc4ccc(OC(C)C)cc4)nc(C)c3c2C)cc1 (centres undefined) | . | . | ? | ? | -1% | 0
Cc1ccccc1CSc1nn2c(=O)c(C)nnc2s1 | 11% | 6% | 12% | -8% | . | -10
COc1ccc(C(=O)OC2CCCCC2CN(C)C)cc1 (centres undefined) | -5% | -2% | 0% | 1% | 0% | -2
OCCOCCNc1ncnc2c1cnn2-c1ccccc1 | 14% | 4% | 0% | 17% | ? | -15
NC(=S)n1[nH]c(-c2ccc([N+](=O)[O-])cc2)c(N=Nc2ccc(Cl)cc2)c1=O | 0% | -5% | 10µM* | ? | . | -8
O=C(CSC1=Nc2ccccc2C2=NC(CC(=O)NC3CCCCC3)C(=O)N12)Nc1ccc(F)cc1 (centres undefined) | . | . | ? | -12% | 14µM* | -7
CCCn1c(N2CCN(C(=O)N3CCCCC3)CC2)nc2ccccc21 | -14% | 5% | ? | 6% | -3% | -5
COc1ccc(NC(=O)C2(c3ccc(NC(=O)c4ccc(OC)cc4)cc3)CCCC2)cc1 | -7% | -9% | 21% | 3% | 28µM* | -5
CCOC(=O)c1[nH]c2cc3c(cc2c1NC(=O)CN1CCc2ccccc2C1)OCO3 | 0% | 1% | ? | -3% | 3.2µM* | 6
COc1ccccc1OCC(=O)NCc1nc(-c2ccccc2)no1 | 9% | -4% | -6% | 15% | . | -1
Cc1ccc(S(=O)(=O)NN2C(=O)c3ccccc3NC2(C)C)cc1 | 7% | -4% | -25% | 6% | 16µM* | 2
Cc1ccc(CSc2ccc(-c3ccc4c(c3)OCO4)nn2)cc1 | 5% | 3% | -14% | -6% | 28µM* | -2
Cc1ccc(C)c(C(=O)COC(=O)c2n[nH]c3ccccc23)c1 | ? | 13% | 10µM* | -2% | 1% | -1
Cc1cc(O)cc(O)c1-c1onc(C(F)(F)F)c1-c1cscn1 | -17% | -14% | 7.9µM* | -20% | 1% | 5
CC(C)CN(CC(C)C)C(=O)c1cc2c(=O)n3ccccc3nc2s1 | -2% | 27% | 52% | 36% | 1% | -2
O=C1C(Nc2ccccc2)=C(N2CCCCC2)C(=O)c2ccccc21 | -3% | -7% | ? | -11% | 10% | 23
CCn1c(=O)cc(N2CCN(C(=O)c3ccco3)CC2)[nH]c1=O | -2% | -2% | -2% | 21% | 0% | -2
O=C(CSc1nnc(-c2ccco2)n1-c1ccccc1)NCC1CCCO1 (centres undefined) | 4% | 1% | 11% | -6% | 32µM* | -1
O=C(COC(=O)Cn1cc(C(F)(F)F)ccc1=O)Nc1ccccc1 | 15% | -2% | 17% | 1% | 2% | 1
COc1ccc(CC2(CO)CCN(Cc3cc4ccccc4o3)CC2)cc1 | -2% | 25% | 10µM* | -3% | . | -1
O=C(Cc1c[nH]c2ccccc12)NC1CCCCCC1 | . | . | . | . | . | -4
CCOC(=O)C1(Cc2cccc(F)c2)CCN(C2CCOCC2)CC1 | -2% | 0% | -17% | ? | . | -5
Cc1ccc(Nc2nc(N)c3ccccc3n2)cc1C | . | -1% | 7.1µM* | 3% | -6% | -2
Cc1ccnc2ccc(-c3nc4ccccc4o3)cc12 | 26% | -2% | 1% | -24% | 35µM*! | -1
CCOC(=O)c1cnc(-n2nc(C)cc2C)nc1NC1CCCC1 | 3% | 17% | 2.5µM* | ? | . | 2
SMILES | p53 reactivation | GLP-1R agonist | GLP1R inv ag | HEK293 tox | ClpP mod | LDHA block
CCCCCOC(=O)Cc1c(O)c2ccccc2[nH]c1=O | 2% | -2% | 0% | -1% | 16µM* | -2
COc1ccccc1-c1sc2cc3c(cc2c1-c1ccc(OCCN2CCCCC2)cc1)OCO3 | -15% | 10% | 13µM* | ? | 5% | -6
Cc1ccc(-c2cc(C(=O)NCc3ccccn3)c3ccccc3n2)cc1C | ? | 0% | ? | ? | 32µM* | 4
COc1ccc(C2=NN(C(=O)CSc3ncccn3)C(c3ccc(OC)cc3)C2)cc1 (centres undefined) | -8% | 16% | -2% | -16% | -11% | 2
NC(=S)N/N=C/c1ccc2cccc(OCc3ccccc3)c2n1 | -4% | 30% | ? | -30% | . | -18
CCN(C(=O)CSc1nc2cc(C(=O)OC)ccc2c(=O)n1Cc1ccco1)c1cccc(C)c1 | -8% | 0% | 1% | 7% | 32µM* | 0
CCOC(=O)c1c(NC(=O)c2cccs2)sc(CC)c1-c1cccs1 | -1% | 0% | 0% | -10% | 32µM* | -3
Cc1cc(=O)oc2cc(OCC(=O)NCC3CCCO3)ccc12 (centres undefined) | -2% | -3% | 23% | 1% | 4% | -10
Cc1cccc(C)c1OCc1nc2ccccc2[nH]1 | 14% | 0% | ? | 11% | -7% | -5
CC(=O)N1CCCc2cc(S(=O)(=O)NC(C(=O)NC3CCCCC3)C(C)C)ccc21 (centres undefined) | -13% | -2% | 34% | 10% | 16µM* | -1
COc1ccc(NC(=O)CN2CCN(CC#N)CC2)cc1 | 5% | -3% | 11% | 1% | 0% | 0
CCN1C(=O)[C@H]2[C@@H](c3ccc(C(F)(F)F)cc3)N[C@]3(CCCN(Cc4ccc(C)cc4)C3=O)[C@H]2C1=O | . | -5% | ? | 2% | 1% | 1
O=c1c2ccc(F)cc2sn1-c1ccccc1 | . | 4% | ? | ? | -2% | -13
CCCc1nc2sc3c(c2c(=O)[nH]1)CCCC3 | -2% | -1% | 13% | 2% | 0% | -7
Cc1ccc([C@H]2C(C(=O)O)=CC[C@@H](c3ccc(Cl)cc3)N2S(=O)(=O)c2ccccc2C)cc1 | 1% | 1% | ? | -3% | -1% | -16
O=C(c1cc(COc2cccc(C(F)(F)F)c2)on1)N1CCCC1 | . | -5% | -6% | 0% | 1% | -1
O=C(Cn1cc(SCc2ccccc2)c2ccccc21)N1CCCCCC1 | . | . | ? | 1% | -3% | -4
CCCN1CCC(=NNc2ccc(S(N)(=O)=O)cc2[N+](=O)[O-])CC1 | 4% | 1% | 24% | 12% | 14µM* | -3
CCOc1ccc(N(CC(=O)NC2CC3CCC2C3)S(=O)(=O)c2ccc(C)cc2)cc1 (centres undefined) | 19% | -3% | 7.9µM* | 1% | -2% | -5
